Measured values taken from PubChem BioAssay.
For some assays here: Entries with a potency or affinity are not part of this list. Calls of active or inactive are those of the source. Unless noted, the rule behind the calls is not given here.

Tests used:
[1] = antimalarial activity against Dd2 strain (AID 2302;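 active = growth inhibition above 50% at the single 2 µM test dose, taken to imply half-maximal potency below 2 µM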;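 note: 0% = DMSO untreated growth and 100% = chloroquine plus artemisinin killed control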); details: P. falciparum Dd2 in RBCs, LDH growth readout, 72 h; at 2 µM; active compounds read high
[2] = HepG2 cytotoxicity, primary screen, cytotoxicity control for P. falciparum antimalarial project, cell-based, ATP luminescence (AID 2303;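 active = inhibition above 50%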;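 note: 0% = DMSO wells and 100% = digitonin-killed cells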); details: HepG2 viability, 24-48 h, at 10 µM, active compounds read high
[3] = biological target: L-lactate dehydrogenase (Plasmodium falciparum (isolate CDC / Honduras)) (UniProt Q27743); test: PfLDH activity inhibition – cell lysate, 3D7 strain, counter-screen for P. falciparum growth inhibition project (AID 2304);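 note: 0% = vehicle and 100% = reference inhibitor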; details: P. falciparum 3D7 crude extract, LDH APAD/NBT absorbance; at 2 µM; active compounds read high
Chain of L-lactate dehydrogenase (Plasmodium falciparum (isolate CDC / Honduras)) (Q27743 whole entry, looked up): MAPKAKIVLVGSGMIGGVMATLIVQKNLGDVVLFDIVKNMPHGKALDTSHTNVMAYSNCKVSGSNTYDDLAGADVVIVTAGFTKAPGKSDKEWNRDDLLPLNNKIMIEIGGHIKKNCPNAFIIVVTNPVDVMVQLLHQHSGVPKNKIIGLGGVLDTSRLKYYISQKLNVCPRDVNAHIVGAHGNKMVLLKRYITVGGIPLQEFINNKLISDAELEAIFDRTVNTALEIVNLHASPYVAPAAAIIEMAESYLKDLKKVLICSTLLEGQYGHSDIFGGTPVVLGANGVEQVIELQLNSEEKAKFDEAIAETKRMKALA

[4] = inhibition of 3D7 malaria parasite growth – strain 3D7 (AID 2306);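 note: 0% = DMSO wells and 100% = chloroquine plus artemisinin control wells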; details: P. falciparum 3D7 erythrocytic growth, LDH absorbance, 72 h; at 2 µM; active compounds read high
[5] = biological target: Calcium-dependent protein kinase 1 (Plasmodium falciparum (isolate 3D7)) (UniProt P62344); test: PfCDPK1 kinase inhibitors, biochemical, TCAMS library (AID 1159585; cut-off not given, nearly all actives have IC50 up to about 0.98 µM;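 note: inhibitors leave more ATP so luminescence rises with inhibition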); details: recombinant PfCDPK1, Kinase-Glo ATP depletion luminescence
Chain of Calcium-dependent protein kinase 1 (Plasmodium falciparum (isolate 3D7)) (P62344 whole entry, looked up): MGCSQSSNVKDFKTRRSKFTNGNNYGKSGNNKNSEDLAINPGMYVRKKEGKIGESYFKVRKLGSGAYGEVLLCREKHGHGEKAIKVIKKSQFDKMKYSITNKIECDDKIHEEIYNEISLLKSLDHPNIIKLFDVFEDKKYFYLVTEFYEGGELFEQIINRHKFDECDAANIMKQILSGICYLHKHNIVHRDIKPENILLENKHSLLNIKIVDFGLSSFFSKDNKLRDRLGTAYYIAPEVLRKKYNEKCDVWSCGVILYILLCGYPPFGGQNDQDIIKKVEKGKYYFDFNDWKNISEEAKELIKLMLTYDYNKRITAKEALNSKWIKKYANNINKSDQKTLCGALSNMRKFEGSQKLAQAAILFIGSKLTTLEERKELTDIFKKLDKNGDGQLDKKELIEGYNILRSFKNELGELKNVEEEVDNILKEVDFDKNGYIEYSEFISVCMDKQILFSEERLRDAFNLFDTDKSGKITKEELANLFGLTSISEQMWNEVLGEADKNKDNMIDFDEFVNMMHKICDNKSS

[6] = biological target: Plasmodium falciparum protein kinase 6 (PK6, PF3D7_1337100) (UniProt Q8IDW1); test: PfPK6 kinase inhibitors, biochemical, TCAMS library (AID 1159586); details: recombinant PfPK6, Kinase-Glo ATP depletion luminescence
Chain of Plasmodium falciparum protein kinase 6 (PK6, PF3D7_1337100) (Q8IDW1 1-305): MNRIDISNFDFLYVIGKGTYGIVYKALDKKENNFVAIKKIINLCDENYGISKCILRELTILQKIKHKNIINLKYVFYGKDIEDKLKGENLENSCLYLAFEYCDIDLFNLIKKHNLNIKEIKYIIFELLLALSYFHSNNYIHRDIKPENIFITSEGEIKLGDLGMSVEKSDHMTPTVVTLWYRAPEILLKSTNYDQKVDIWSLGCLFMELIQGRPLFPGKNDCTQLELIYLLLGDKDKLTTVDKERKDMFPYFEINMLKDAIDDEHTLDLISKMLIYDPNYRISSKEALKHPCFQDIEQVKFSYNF

[7] = biological target: Protein kinase 7 (PK7), Plasmodium falciparum 3D7 (PF3D7_0213400) (UniProt Q7YTF7); test: inhibition of Plasmodium PK7 catalytic activity – biochemical, TCAMS antimalarial set, Kinase-Glo luminescence (AID 1159587); details: recombinant PfPK7, Kinase-Glo ATP depletion luminescence
Chain of Protein kinase 7 (PK7), Plasmodium falciparum 3D7 (PF3D7_0213400) (Q7YTF7 1-343): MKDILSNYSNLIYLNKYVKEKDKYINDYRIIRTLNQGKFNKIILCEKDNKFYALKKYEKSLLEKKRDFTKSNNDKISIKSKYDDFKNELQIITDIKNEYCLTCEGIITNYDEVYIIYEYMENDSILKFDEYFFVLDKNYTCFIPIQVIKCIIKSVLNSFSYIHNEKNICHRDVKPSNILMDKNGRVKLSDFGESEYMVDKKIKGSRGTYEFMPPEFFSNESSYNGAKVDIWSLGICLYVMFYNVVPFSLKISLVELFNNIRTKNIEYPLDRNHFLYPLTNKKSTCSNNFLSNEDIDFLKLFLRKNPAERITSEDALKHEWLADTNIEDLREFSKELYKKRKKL

[8] = biological target: Calcium-dependent protein kinase 4 (Plasmodium falciparum (isolate 3D7)) (UniProt Q8IBS5); test: PfCDPK4 kinase inhibitors, biochemical, TCAMS library (AID 1159588; cut-off not given, nearly all actives have IC50 up to about 0.91 µM); details: recombinant PfCDPK4, Kinase-Glo ATP depletion luminescence
Chain of Calcium-dependent protein kinase 4 (Plasmodium falciparum (isolate 3D7)) (Q8IBS5 whole entry, looked up): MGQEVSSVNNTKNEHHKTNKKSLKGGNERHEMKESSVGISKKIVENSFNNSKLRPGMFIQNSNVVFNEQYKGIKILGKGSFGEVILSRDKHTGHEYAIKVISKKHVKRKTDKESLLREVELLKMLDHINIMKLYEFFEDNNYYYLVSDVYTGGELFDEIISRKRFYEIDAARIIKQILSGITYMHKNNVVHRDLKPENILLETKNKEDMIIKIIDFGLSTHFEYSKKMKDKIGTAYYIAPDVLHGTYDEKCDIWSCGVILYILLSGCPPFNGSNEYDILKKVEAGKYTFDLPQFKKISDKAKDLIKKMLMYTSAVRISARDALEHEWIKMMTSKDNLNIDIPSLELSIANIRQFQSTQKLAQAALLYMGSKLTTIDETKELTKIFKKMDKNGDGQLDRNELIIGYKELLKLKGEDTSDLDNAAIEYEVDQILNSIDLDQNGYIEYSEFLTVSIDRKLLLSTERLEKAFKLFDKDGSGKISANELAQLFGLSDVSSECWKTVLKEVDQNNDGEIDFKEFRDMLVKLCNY

FC(F)(F)c1ccc2nccc(NN=Cc3cccnc3)c2c1
inactive: growth inhibition [1] 40% | inhibition [2] -9% | inhibition [3] -8% | outcome [5] | outcome [6] | outcome [7] | outcome [8]
active: growth inhibition [4] 101%

NC(N)=NN=CC(=O)Nc1ccc(Cl)c(Cl)c1
inactive: growth inhibition [1] 0% | inhibition [2] -14% | inhibition [3] 0% | outcome [5] | outcome [6] | outcome [7] | outcome [8]
active: growth inhibition [4] 97%

CCOC(=O)NCCSC(C)(C)[C@H](NC(=O)[C@H](Cc1cc2ccccc2s1)[C@H](CC)N(O)C=O)C(=O)Nc1nccs1
active: growth inhibition [1] 98% | growth inhibition [4] 98%
inactive: inhibition [2] 11% | inhibition [3] 1% | outcome [5] | outcome [6] | outcome [7] | outcome [8]

CCN(CC)CCN(Cc1ccc(-c2ccc(Br)cc2)cc1)C(=O)Cn1c(CCc2cccc(F)c2F)nc(=O)c2ccccc21
inactive: inhibition [2] 37% | inhibition [3] 1% | outcome [5] | outcome [6] | outcome [7] | outcome [8]
active: growth inhibition [1] 74% | growth inhibition [4] 98%

COc1ccc(Nc2nc(NCc3ccc(-n4ccnc4)cc3)cc(-c3ccc(OC)cc3)n2)cc1
inactive: growth inhibition [1] 25% | inhibition [2] 8% | inhibition [3] -2% | outcome [5] | outcome [6] | outcome [7] | outcome [8]
active: growth inhibition [4] 96%

Cc1ccc(CCNCC(O)c2cccc(C(F)(F)F)c2)cc1 (stereo unspecified)
inactive: inhibition [2] -3% | inhibition [3] 0% | outcome [5] | outcome [6] | outcome [7] | outcome [8]
active: growth inhibition [1] 83% | growth inhibition [4] 94%

O=C(Cc1ccccc1)NC(Nc1ccc([N+](=O)[O-])cc1)C(Cl)(Cl)Cl (stereo unspecified)
inactive: inhibition [2] 21% | inhibition [3] 1% | outcome [5] | outcome [6] | outcome [7] | outcome [8]
active: growth inhibition [1] 100% | growth inhibition [4] 99%

Cc1[nH]c(C)c(-c2ccc(-c3cccc(Cl)c3)nc2)c(=O)c1Br
inactive: inhibition [2] 10% | inhibition [3] 3% | outcome [5] | outcome [6] | outcome [7] | outcome [8]
active: growth inhibition [1] 96% | growth inhibition [4] 96%

CCCc1cc(Cc2cnc(N)nc2N)cc(CC)c1OC
active: growth inhibition [4] 97%
inactive: growth inhibition [1] 1% | inhibition [2] 4% | inhibition [3] -7% | outcome [5] | outcome [6] | outcome [7] | outcome [8]

FC(F)(F)COc1ccc(CNCCCCCCNCc2ccc(OCC(F)(F)F)c3ccccc23)c2ccccc12
active: growth inhibition [1] 93% | inhibition [2] 99% | growth inhibition [4] 102%
inactive: inhibition [3] 3% | outcome [5] | outcome [6] | outcome [7] | outcome [8]

COc1cc2nc(NCCc3ccccc3)nc(NCc3nccs3)c2cc1OC
active: growth inhibition [1] 93% | growth inhibition [4] 99%
inactive: inhibition [2] 1% | inhibition [3] 0% | outcome [5] | outcome [6] | outcome [7] | outcome [8]

CC(C)CSc1cc(C(=O)Nc2cc(Cl)ccc2O)ccn1
inactive: growth inhibition [1] 34% | inhibition [2] 36% | inhibition [3] -2% | outcome [5] | outcome [6] | outcome [7] | outcome [8]
active: growth inhibition [4] 100%

COC(=O)c1cc(C(O)CNC(C)CCCc2ccccc2)ccc1O (stereo unspecified)
active: growth inhibition [1] 97% | growth inhibition [4] 99%
inactive: inhibition [2] 17% | inhibition [3] 0% | outcome [5] | outcome [6] | outcome [7] | outcome [8]

CN(CCN)Cc1cccc(-c2cccc(-c3nc4ccc(F)cc4[nH]3)c2)c1
inactive: growth inhibition [1] 19% | inhibition [2] 20% | inhibition [3] 6% | outcome [5] | outcome [6] | outcome [7] | outcome [8]
active: growth inhibition [4] 95%

COc1cc(C(=O)N2[C@@H](c3nccs3)[C@@H](C(=O)N(OC)C(C)c3ccccc3)C[C@@]2(CC(C)C)C(=O)OC(C)(C)C)ccc1C(C)(C)C (stereo partly specified)
inactive: inhibition [2] 12% | inhibition [3] 5% | outcome [5] | outcome [6] | outcome [7] | outcome [8]
active: growth inhibition [1] 92% | growth inhibition [4] 92%

CN1CCCc2ccc(NC(=O)C=Cc3ccc(-c4ccc(F)cc4F)o3)cc2C1
active: growth inhibition [4] 98%
inactive: growth inhibition [1] 20% | inhibition [2] 8% | inhibition [3] -5% | outcome [5] | outcome [6] | outcome [7] | outcome [8]

O=C(Nc1cccc(-c2cccc(-c3nc4ccc(F)cc4[nH]3)c2)c1)c1csnn1
inactive: growth inhibition [1] 29% | inhibition [2] 23% | inhibition [3] -4% | outcome [5] | outcome [6] | outcome [7] | outcome [8]
active: growth inhibition [4] 95%

COc1ccc2nccc(N3CCC(CCNCc4ccc5c(n4)NC(=O)CS5)CC3)c2c1
active: growth inhibition [1] 86% | inhibition [2] 55% | growth inhibition [4] 101%
inactive: inhibition [3] -1% | outcome [5] | outcome [6] | outcome [7] | outcome [8]

CN1CCc2ccc(NC(=O)Nc3cccc(C(=O)c4ccccc4)c3)cc2C1
inactive: growth inhibition [1] 16% | inhibition [2] 11% | inhibition [3] -1% | outcome [5] | outcome [6] | outcome [7] | outcome [8]
active: growth inhibition [4] 83%

Cc1nc(-c2ccc(-c3ccc(C(=O)Nc4ccc(I)c(OCC5CCCN5C)c4)cc3)c(C)c2)no1 (stereo unspecified)
inactive: growth inhibition [1] 39% | inhibition [3] -2% | outcome [5] | outcome [6] | outcome [7] | outcome [8]
active: inhibition [2] 100% | growth inhibition [4] 97%

O=C(c1cccc(-c2noc(C(F)(F)F)n2)c1)N1CCN(C(=O)c2ccc3cc[nH]c3c2)CC1
inactive: inhibition [2] 15% | inhibition [3] -3% | outcome [5] | outcome [6] | outcome [7] | outcome [8]
active: growth inhibition [1] 85% | growth inhibition [4] 94%

COC(=O)c1ccc(NC(=O)Nc2cccc(CCNCc3ccccc3)c2)cc1
active: growth inhibition [4] 96%
inactive: growth inhibition [1] 10% | inhibition [2] 2% | inhibition [3] 6% | outcome [5] | outcome [6] | outcome [7] | outcome [8]

O=C(NCCCN1CCOCC1)c1ccc(-c2cccc(NC(=O)c3ccc(Cl)c(Cl)c3)c2)cc1
inactive: inhibition [2] 3% | inhibition [3] 3% | outcome [5] | outcome [6] | outcome [7] | outcome [8]
active: growth inhibition [1] 68% | growth inhibition [4] 100%

CCCC1N=C(N)N=C(N)N1c1ccc(C)cc1 (stereo unspecified)
active: growth inhibition [4] 94%
inactive: growth inhibition [1] 2% | inhibition [2] 1% | inhibition [3] -3% | outcome [5] | outcome [6] | outcome [7] | outcome [8]

CCCc1cc(OC)c(C[C@@H]2c3cc(O)c(Cl)cc3CCN2C)cc1OC
inactive: inhibition [2] 3% | inhibition [3] 8% | outcome [5] | outcome [6] | outcome [7] | outcome [8]
active: growth inhibition [1] 98% | growth inhibition [4] 98%

CN(C)CCC1CCCc2ccc(NC(=O)Nc3ccc(-c4ccncc4)c4ccccc34)cc21 (stereo unspecified)
active: growth inhibition [4] 89%
inactive: growth inhibition [1] 27% | inhibition [2] 34% | inhibition [3] 6% | outcome [5] | outcome [6] | outcome [7] | outcome [8]

CN(C(=O)/C=C/c1c(Cl)cccc1Cl)C1CCN(CCCCCNC(=O)/C=C/c2ccc(Cl)c(Cl)c2)CC1
active: growth inhibition [1] 62% | inhibition [2] 78% | growth inhibition [4] 92%
inactive: inhibition [3] 4% | outcome [5] | outcome [6] | outcome [7] | outcome [8]

O=C(Nc1cccc(CN2CCCN(Cc3ccsc3)CC2)c1)c1cc2ccccc2s1
inactive: growth inhibition [1] 29% | inhibition [2] 25% | inhibition [3] 5% | outcome [5] | outcome [6] | outcome [7] | outcome [8]
active: growth inhibition [4] 96%

O=C(NCCCN1CCC(NC(=O)c2ccc(-c3cccnc3)cc2)CC1)c1ccc(Cl)c(Cl)c1
active: growth inhibition [4] 94%
inactive: growth inhibition [1] 23% | inhibition [2] 17% | inhibition [3] -5% | outcome [5] | outcome [6] | outcome [7] | outcome [8]

O=C(NC1CC1)c1ccc2cc(C(=O)N3Cc4ccccc4C(c4ccccc4)C3)ccc2c1 (stereo unspecified)
active: growth inhibition [1] 64% | growth inhibition [4] 97%
inactive: inhibition [2] -2% | inhibition [3] 1% | outcome [5] | outcome [6] | outcome [7] | outcome [8]

CC(C)c1sc(N2CCCCC2)nc1C(=O)Nc1ccc(F)cc1C(F)(F)F
active: growth inhibition [1] 98% | growth inhibition [4] 100%
inactive: inhibition [2] -1% | inhibition [3] 0% | outcome [5] | outcome [6] | outcome [7] | outcome [8]

O=C(Nc1cccnc1)c1cc(-c2cc(Cl)ccc2O)n[nH]1
inactive: inhibition [2] 7% | inhibition [3] 6% | outcome [5] | outcome [6] | outcome [7] | outcome [8]
active: growth inhibition [1] 85% | growth inhibition [4] 98%

CCOc1ccc2c(c1)OC(c1ccccc1)(C(F)(F)F)NC2=O (stereo unspecified)
inactive: inhibition [2] -7% | inhibition [3] -2% | outcome [5] | outcome [6] | outcome [7] | outcome [8]
active: growth inhibition [1] 98% | growth inhibition [4] 100%

CC1(C)N=C(N)N=C(N)N1OCc1ccc2ccccc2c1CON1C(N)=NC(N)=NC1(C)C
inactive: growth inhibition [1] 12% | inhibition [2] 8% | inhibition [3] 1% | outcome [5] | outcome [6] | outcome [7] | outcome [8]
active: growth inhibition [4] 96%

CC(C)NCc1cccc(-c2ccc(NC(=O)c3cccc(C#N)c3)cc2)c1
inactive: inhibition [2] 22% | inhibition [3] 6% | outcome [5] | outcome [6] | outcome [7] | outcome [8]
active: growth inhibition [1] 95% | growth inhibition [4] 101%

CC(=O)N(C)/N=C/[C@H](CCc1ccccc1)NC(=O)[C@H](CC(C)C)NC(=O)c1cccc(OCCN2CCOCC2)c1
active: growth inhibition [1] 65% | growth inhibition [4] 89%
inactive: inhibition [2] 5% | inhibition [3] 5% | outcome [5] | outcome [6] | outcome [7] | outcome [8]

Cc1cccc(NC(=O)Nc2cccc(-c3ccc(-c4nc5ccc(C(F)(F)F)cc5[nH]4)cc3)c2)c1
inactive: inhibition [2] 44% | inhibition [3] -1% | outcome [5] | outcome [6] | outcome [7] | outcome [8]
active: growth inhibition [1] 94% | growth inhibition [4] 101%
